From PubChem BioAssay AID1275 (Emory University Molecular Libraries Screening Center, 2008)
Screen size: about 1,000 compounds; about 160 (16%) were called active. The rule behind the calls is not given here. The list shows a part of the results.

molecular target: Neutrophil cytosol factor 1 (Homo sapiens) (UniProt P14598); experiment: p47phox binding inhibitors, dose response, biochemical, NADPH oxidase regulatory subunit, fluorescence polarization (AID 1275); conditions: at 12.5 µM
Sequence (P14598 whole entry, looked up): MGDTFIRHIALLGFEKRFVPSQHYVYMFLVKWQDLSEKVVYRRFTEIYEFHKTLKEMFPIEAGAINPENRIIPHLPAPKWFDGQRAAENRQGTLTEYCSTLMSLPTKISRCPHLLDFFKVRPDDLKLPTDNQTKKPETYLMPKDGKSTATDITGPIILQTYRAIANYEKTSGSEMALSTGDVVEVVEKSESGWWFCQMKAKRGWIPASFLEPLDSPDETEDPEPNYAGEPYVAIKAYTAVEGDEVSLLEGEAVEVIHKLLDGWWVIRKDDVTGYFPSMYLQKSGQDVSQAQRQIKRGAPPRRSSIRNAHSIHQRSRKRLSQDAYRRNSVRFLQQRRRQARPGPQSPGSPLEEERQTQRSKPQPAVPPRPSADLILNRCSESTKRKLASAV

Percent of control, lower = inhibition, active:
N#CC(C#N)=C1C=C2C=C(N3CCCCC3)CCC2CC1 (stereo unspecified) 107
Cc1ccc(-n2c(C)cc(C3N=C(N)Nc4nc5ccccc5n43)c2C)c(C)c1 (stereo unspecified) 66.2
CCN1CCN(Cc2ccc(NC(=O)c3ccc(C)c(NC(=O)c4c[nH]c5cc(C(F)(F)F)ccc5c4=O)c3)cc2C(F)(F)F)CC1 53.8
CN(C)c1ccc(/C=C/C(=O)c2cc(Cl)ccc2O)cc1 50.8
Cc1ccc2cc3c(N)c4c(C)ccc(C)c4nc3nc2c1 51.8
CN(C)c1ccc(/C=C(\C#N)C(=O)c2ccccc2)cc1 69.6
